Among the data in PubChem BioAssay (NCI) are growth values, retold here.

Compounds without any hit were thinned out: in the full panel of roughly 83,000, 20% have a hit.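 The endpoint reported here, percent growth, reads 100 for growth as untreated, 0 for no net growth and -100 for all cells dead.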 Values without a mark were called inactive. Active and inactive are the calls of the source.

This assay has as its system KM12 colon. The assay is described as follows: NCI-60 one-dose screen, 48 h (100 = growth as untreated, 0 = no growth, -100 = all killed). The settings on record: 10 µM unless noted. As to the method:
Growth inhibition of the KM12 human tumor cell line is measured as a screen for anti-cancer activity. Cells are grown in 96 well plates and exposed to the test compound for 48 hours. Compounds are tested at a single concentration, which is 10^-5 M for most compounds. The reported endpoint is percent growth (GI% or GIPRCNT), where numbers from 0 - 100% represent growth inhibition, and numbers from -100% - 0 represent cell death. For example, a value of 40 represents 60% growth inhibition. A value of 0 means no net growth occurred over the course of the experiment. A value of -40 indicates 40% of cells at the beginning of the experiment died by the end of the experiment. A value of -100 means all cells are dead at the end of the experiment.
NCI-60 Human Tumor Cell Lines Screen was performed using the standard one-dose NCI protocol, which is described in more detail at https://dtp.cancer.gov/discovery_development/nci-60/default.htm.
Compounds with GIPRCNT values below 10 were considered active. Activity score was based on GIPRCNT using the following formula: […]
Score is 0 for GIPRCNT values of 100 or above, 50 for GIPRCNT values of 0, and 100 for GIPRCNT values of -100.
`Nc1c(C(=O)Nc2ccccn2)sc2nc3c(cc12)C(=O)CCC3`: the growth is 16.3%. The figure for `COC(=O)/C=C1\SC(=Nc2ccc(F)cc2)N(CCc2c[nH]c3ccccc23)C1=O` is 100%; for `C#C[C@@]1(O)[C@@H](CO)O[C@@H](n2cc(Cl)c3c(N)ncnc32)[C@@H]1O` it is 1.42% (active). The figure for `Cc1c(O)c(=O)ccn1-c1nc2ccccc2s1` is 98.5%. As for `Cc1cc(C)c2nc(Nc3nc(C)c(C)c(=O)[nH]3)nc(C)c2c1`, the growth is 11.3%. For `O=S(=O)(Nc1nccs1)c1ccc(Nc2nc(-c3ccncc3)cs2)cc1`, the growth is 105%. For `NC(=O)CN1C(=O)c2ccccc2C1=O`, the growth is 103%. As to `C=CCn1c(CN2CCN(c3cc4c(cc3F)c(=O)c(C(=O)O)cn4C3CC3)CC2)n[nH]c1=S`, the growth is 99.4%. Regarding `COc1ccc(C2N(c3cc(OC)c(OC)c(OC)c3)C(=O)C2(F)F)cc1F` (stereo not given), the growth was 22.9%. The figure for `Cn1c2ccccc2c2c(OC(=O)c3ccccc3)c3c(nc21)-c1ccccc1C3` is 96.7%.

Regarding `CCCS(=O)(=O)Nc1ccc(F)c(C(=O)c2c[nH]c3ncc(-c4ccc(OCCCC5CCCCN5)nc4)cc23)c1F` (stereo not given), the growth was 103%. The figure for `C/C(=N\NC(=O)c1ccncc1)c1ccc(N)cc1` is 106%; for `COc1ccc(OCC(=O)OC(C)C)cc1` it is 93.8%. Regarding `CC(=O)ON1CCCC(P(=O)(OCOC(=O)C(C)(C)C)OCOC(=O)C(C)(C)C)C1=O` (stereo not given), the growth was -11.5% (active). As to `COc1ccc2c(c1)C1(C(=O)N2)C(C#N)=C(c2ccccc2)Nc2c1c(-c1ccccc1)nn2-c1ccccc1` (stereo not given), the growth was 39.7%. Then `COC(=O)c1nc(-c2ccccc2)oc1S(=O)(=O)n1nc(C)cc1N`, with 96.3%; and `COc1cccc2c1-c1ccccc1C2=O`, with 36%.

Take `Oc1ccc(CNNc2ccnc3c(O)cccc23)c2cccnc12`: the growth is 22.9%. The figure for `O=C1NC(c2ccc(F)cc2)N=C2C(c3ccccc3)=NOC12` (stereo not given) is 98.8%. On to `CCCNc1nc(C)[nH]c(=O)c1S`, for which the growth is 107%. The figure for `Cc1cc2ccccc2c[n+]1CC(=O)c1ccc(-c2ccccc2)cc1` is 56.7%. Consider `COc1ccc2cc(/C=C3\N=C(c4cc(OC)c(OC)c(OC)c4)OC3=O)c(OC)nc2c1`, for which the growth was 98.9%. Then `CCOc1ccc(C2N(c3cc(OC)c(OC)c(OC)c3)C(=O)C2(F)F)cc1` (stereo not given), with 28%; and `Cc1cc(Cl)cc(CN(Cc2ccccc2)Cc2c(O)ccc3ccccc23)c1O`, with 99.9%. For `O=C1NN(c2ccccc2)C(c2ccc3c(c2)OCO3)N2CCC[C@@H]12` (stereo not given in full), the growth is 98.8%. The figure for `O=C(/C(=C/c1ccc([N+](=O)[O-])cc1)SCc1ccccc1)c1ccc(Cl)cc1` is 65.6%; for `CC(=O)Nc1nc2c(c(N)c1C#N)C(c1cccc(Cl)c1)C1=C(CCCC1=O)N2c1sc2c(c1C#N)CCCC2` (stereo not given) it is 49.1%. As to `CN1CC=C(c2cc(NC(=O)Nc3ccc(Oc4ccnc(NC(=O)C5CC5)c4)c(F)c3)cc(C(F)(F)F)c2)CC1`, the growth is -11.2% (active). Take `COc1ccc(-c2cn(-c3ccc(Cl)cc3)c(=S)[nH]2)cc1OC`: the growth is 70.2%. The figure for `CCOC(=O)c1c(C)nc2c(c1N)/C(=C/c1ccccn1)C(=O)N2Cc1ccccc1` is 12.2%. Then `c1ccc(-c2n(Cc3ccc4ccccc4n3)cc[n+]2Cc2ccc3ccccc3c2)cc1`, with -38.5% (active); and `C=C1C(=O)O[C@H]2[C@H]1CC/C(COC(=O)c1cc3ccccc3o1)=C\CC[C@@]1(C)O[C@@H]21`, with 26.7%.

Take `CN1CCN(/C=C2\CC(C(=O)NCc3ccc(Cl)cc3Cl)NC2=O)CC1` (stereo not given): the growth was 103%.

Take `C[C@H]1[C@H](C)CC[C@]2(C(=O)OCCOCCOCC[P+](c3ccccc3)(c3ccccc3)c3ccccc3)CC[C@]3(C)C(=CC[C@@H]4[C@@]5(C)CC[C@H](OC(=O)C(Cl)Cl)C(C)(C)[C@@H]5CC[C@]43C)[C@H]12`: the growth was 7.09% (active). The figure for `O=C(Nc1ccc(N=Cc2ccccc2O)cc1)NC1C=c2ccccc2=CC1` (stereo not given) is 103%; for `C=C(C)[C@@H]1CC[C@]2(C(=O)OCCCC[P+](c3ccccc3)(c3ccccc3)c3ccccc3)CC[C@]3(C)[C@H](CC[C@@H]4[C@@]5(C)CC[C@H](OC(=O)C(Cl)Cl)C(C)(C)[C@@H]5CC[C@]43C)[C@@H]12` it is -54.8% (active); for `O=C(Nc1nc(-c2ccccc2)cs1)c1cc(-c2ccc(Br)cc2)nc2ccccc12` it is 67%. Then `O=C1C(=O)c2c(nc3ccc(C(F)(F)F)cn23)-c2ccccc21`, with -61.7% (active); and `Nc1ccc(C2=NN(C(=O)c3cc(-c4ccc(Cl)cc4)nc4ccccc34)C(c3ccc(Cl)cc3)C2)cc1` (stereo not given), with 27.5%; and `O=C1CCC23OC(c4ccccc4N12)C(O)C(O)C3O` (stereo not given), with 104%.
